# Results published in PubChem BioAssay AID652040 (Broad Institute, 2013).
# Entries with a potency or affinity are not part of this list. Calls of active or inactive are those of the source.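 Rule for the calls: active = falling luciferase signal whose fitted half-maximal concentration is at most twice the top tested dose; inconclusive = flat inhibition between 30 and 70% or a poor curve fit; inactive = the rest.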
# Assay: off-target signal loss in HeLa-CEM21 co-culture – HeLa F-luc CTL cells, cherry-picked, counter-screen for HIV-1 Env fusion inhibitor project, dose response (AID 652040);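 note: 0% = median of neutral control wells and -100% = doxycycline 40 µg/mL wells; more negative values mean stronger loss of luciferase signal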
# Conditions: HeLa-F-luc CTL cells with CEM21, firefly luciferase counterscreen; series mostly up to 35 µM; activity change, negative = inhibition: at the top concentration
row,SMILES,"activity change, negative = inhibition"
1,CCC(=NCc1ccc(F)cc1)c1c(O)n(C)c(=O)n(C)c1=O,-4.39% (inactive)
2,CCC(=NCCc1c[nH]c2ccccc12)c1c(O)n(C)c(=O)n(C)c1=O,45.4% (inactive)
3,Cn1nc(-c2ccc(OCC(=O)N3CCN(Cc4ccccc4)CC3)cc2)c2ccccc2c1=O,13.6% (inactive)
